Compound activity (PubChem)
This is a sample that favours compounds with a hit; in the whole collection about 13% have one here.
CHOP inh – blocks CHOP induction under ER stress; CHO-K1 CHOP-promoter luciferase, tunicamycin-induced, 15-18 h; inhibition, % at 10 µM; 3.8% of 220,000 active;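 active = compounds that reduced the stress-induced luciferase reporter signal by more than about 70% of percent inhibition, limit read from the data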
WT yeast gro inh – growth inhibition of WT yeast, mitochondrial fusion screen. mitochondrial fusion phenotypic screen, WT strain. inhibition, % at 10 µM. 2.1% of 190,000 active; in the data active = inhibition above about 58%; tested in S. cerevisiae
RAM inhibit – inhibitors of the yeast RAM network; AID 868; S. cerevisiae dse1pr::URA3 reporter, 5-FOA growth OD615, 2 d; analog-sensitive cbk1-as2 kinase mutant strain; inhibition, % at 50 µM; 1.8% of 190,000 active;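 active = inhibition above a set limit, 3 SD over mean compound inhibition, cut at about 8.4% in these data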;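 also: inhibition rescues growth on 5-FOA so higher OD means more RAM inhibition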
Lmaj promast – inhibitors of Leishmania major promastigote growth; Leishmania major promastigotes, resazurin fluorescence viability; inhibition, % at 10 µM; 9% of 200,000 active; in the data active = inhibition above about 50%;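 also: promastigotes grown with compound for 44 hours at 28 °C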
A number is an active result; n = inactive; x = not tested or not shown.

SMILES	CHOP inh	WT yeast gro inh	RAM inhibit	Lmaj promast
Cn1c(=O)c(C(=O)CN2CCCc3ccccc32)c(N)n(Cc2ccccc2)c1=O	77	n	n	n
CN(Cc1ccccc1)C(=O)CSc1nc2ccccc2c(=O)n1Cc1ccco1	n	n	9.2	n
Cn1nnnc1SCC(=O)c1ccc(Br)s1	n	n	n	n
Cc1nc(=O)c(-c2ccccc2)c(C)n1CCCCCC(=O)O	n	83	n	n
Cc1oc(S(=O)(=O)N(C)C)cc1C(=O)Nc1ccc(Cl)cc1	n	x	x	x
CCOC(=O)c1cc(-c2ccc(Cl)cc2)nc2onc(C)c12	n	n	9.8	n
Cc1nc2ccccc2c(=O)n1NC(=O)c1ccc([N+](=O)[O-])cc1	n	n	n	n
C=CCN1C(=O)C(C)S/C1=N\S(=O)(=O)c1ccc(Cl)cc1 (configuration not stated)	n	n	n	52
OC(c1ccccc1)(c1ccc(F)cc1)C(c1ccccc1)N1CCOCC1 (configuration not stated)	n	n	n	n
CCCCC(=O)Nc1ccc(C(=O)Nc2ccc(S(=O)(=O)Nc3nccc(C)n3)cc2)cc1	n	n	n	78
Cc1cc2ccccn2c1C(=O)c1ccc(N/N=C/c2ccc(C(=O)O)cc2)c([N+](=O)[O-])c1	103	x	x	x
COc1nc(N=C(N)N)nc2ccc(C)cc12	n	n	n	n
Cc1[nH]c2ccccc2c1C(=O)CN1CC(C)OC(C)C1 (configuration not stated)	n	x	x	x
O=C1C2C3C=CC(C3)C2C(=O)N1c1ccc(N2CCN(c3ccccn3)CC2)c([N+](=O)[O-])c1 (configuration not stated)	n	n	n	75.8
COc1ccc(CCNC(=S)NCc2ccc(Cl)c(Cl)c2)cc1OC	n	n	n	n
O=C(Nc1nc(-c2ccccn2)cs1)C1COc2ccccc2O1 (configuration not stated)	n	n	n	77
O=C(CSCc1ccccc1Cl)N1CCN(c2ccccn2)CC1	n	n	n	60
CC(NCc1ccc(S(N)(=O)=O)cc1)C(=O)Nc1cccc(Cl)c1 (configuration not stated)	n	x	x	x
O=S(=O)(Nc1ccccn1)c1cccs1	n	n	n	n
CCN(CC)c1ccc(C=C(c2nnnn2-c2ccc(C)cc2)c2nnnn2-c2ccc(C)cc2)cc1	n	n	n	n
CCOC(=O)C1CCCN(c2c(C(=O)c3ccccc3)cnc3ccc(OC)cc23)C1 (configuration not stated)	n	n	n	n
Cc1ccc(SCCNC(=S)Nc2ccc(C)cc2C)cc1	n	69	n	n
BrC(=C\c1ccccc1)/C=N/Nc1nc(N2CCOCC2)nc(N2CCOCC2)n1	n	n	n	86
COc1ccccc1C(=O)C1CCCN(C(=O)Nc2ccccc2F)C1 (configuration not stated)	n	n	n	n
Cc1ccc(NC(=O)C(=O)NNC(=O)c2ccccc2C)cc1Cl	70.8	n	n	n
SMILES	CHOP inh	WT yeast gro inh	RAM inhibit	Lmaj promast
c1ccc(CCNc2nc(-c3ccccn3)cs2)cc1	n	n	n	100
O=C(NNC(=S)NC1CC2C=CC1C2)c1cccnc1 (configuration not stated)	n	x	x	x
O=C1C=CC(=O)N1CCNc1ncc(C(F)(F)F)cc1Cl	n	97	n	n
Cc1ccc(C(c2nnnn2C2CCCCC2)N2CCc3ccccc32)cc1 (configuration not stated)	n	n	n	53
O=C1CSC(c2ccccc2F)N1CCN1CCCCC1 (configuration not stated)	n	n	n	78
COc1cc(NC(=O)Cn2nnc(-c3ccccc3N)n2)cc(OC)c1	n	n	n	55
O=C(O)CCCCCCCCCCP(=O)(c1ccccc1)c1ccccc1	n	x	x	x
COC(=O)c1ccc(-c2ccc(/C=N/NC(=O)Cc3nnc(N)s3)o2)cc1	n	x	x	x
Cc1ccc(S(=O)(=O)N2CCC(C(=O)NCCc3ccc(S(N)(=O)=O)cc3)CC2)cc1	n	n	8.9	n
CCOC(=O)c1c(NC(C)=O)sc2c(OCC(O)CN(CC)CC)c(Br)ccc12 (configuration not stated)	n	n	n	100.4
CCCCNC(=O)CCC(=O)Nc1ccc2nc(N3CCN(C)CC3)cc(C)c2c1	n	n	n	n
CC(Sc1ccccc1)C(=O)NN=C1CCCCCCC1 (configuration not stated)	n	n	n	n
Cc1ccc(CN2C(=O)c3ccccc3NC23CCN(Cc2ccccc2)CC3)cc1	n	n	n	96
COCc1nnc(NC(=O)c2ccc(S(=O)(=O)N(C)C3CCCCC3)cc2)o1	n	n	n	n
O=C(CCSc1nc(-c2ccco2)cc(C(F)(F)F)n1)NCc1ccccn1	n	n	n	n
O=C(Cn1cc(C(F)(F)F)ccc1=O)N/N=C/c1ccc(Cl)c(Cl)c1	n	n	n	n
CN(C)S(=O)(=O)c1cccc(-c2nn(-c3ccccc3)cc2/C=C(/C#N)C(=O)NCc2ccco2)c1	n	n	n	n
Nc1ccc(OC(=O)Nc2ccc(O)cc2)cc1	82	x	x	x
CCn1c(COc2cccc(C)c2)nnc1SCC(=O)Nc1cccc(C(=O)OC)c1	n	n	n	n
CCOC(=O)c1ccc(NC(=O)N2CCOCC2)cc1	n	n	n	n
